Hits are enriched below; roughly 1.4% of the tested compounds scored in any of these assays.
IL1B NFkB inh – blocks IL-1B driven NFkB nuclear translocation in HUVEC cells | HUVEC IL-1B NFkB p65 nuclear translocation imaging | inhibition, % at 2 µM | hit rate 0.43% among 94,000;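 active = inhibition above about 30% together with a positive call from visual inspection of the well image, limit read from the data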;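 note: nuclear over cytoplasmic p65 intensity ratio measured by imaging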
NFkB transloc pot – enhances IL-1B driven NFkB nuclear translocation | HUVEC IL-1B NFkB p65 nuclear translocation imaging | activation, % at 2 µM | hit rate 0.3% among 94,000 | AID 819;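 active = activation above 40%, about the mean plus 3 SD, also judged a hit on visual image review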;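 note: percent activation is computed from the nuclear over cytoplasmic p65 intensity ratio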
IL1B cytotox – HUVEC cytotoxicity counter-screen, IL-1B stimulated. HUVEC cell count loss, Hoechst imaging. cell count reduction, % at 2 µM. hit rate 0.41% among 94,000. AID 845;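 active = cell count reduction more than 3 SD above the screen-wide mean, cut at about 70% in these data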
Pyk2 oligo antag – Pyk2 (human) oligomerization antagonism; z-score (the deposit names both 25 µM and 10 µM); hit rate 0.83% among 99,000; Q293 cells, Pyk2 FERM NanoBiT luminescence; active compounds read low;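 active = Z-score of -3 or lower, scaled per plate to the spread of control and sample wells; inactive = z-score above -3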;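 note: negative z-score means lost luminescence so less FERM oligomerization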
Phagocyt inh – macrophage phagocytosis inhibition; J774A.1 macrophage IgG-bead phagocytosis, imaging; inhibition, % at 5 µM; hit rate 0.07% among 110,000; AID 1029;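 active = inhibition above the mean of the plate negative controls plus 5 SD, cut at about 13% in these data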;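 note: phagocytic index as fraction of beads internalized from green versus red external bead signal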
Numbers stand for hits; i = inactive; nt = not tested or not shown; + = active, no number; [ ] = another dose, or the depositor's remark.

SMILES	IL1B NFkB inh	NFkB transloc pot	IL1B cytotox	Pyk2 oligo antag	Phagocyt inh
Fc1ccccc1C(c1nnnn1C1CCCC1)N1CCN(Cc2ccccc2)CC1 (stereo not drawn)	77	i	88	i	nt
CCN(CC)CCNC(=O)c1c(O)c2cccc3c2n(c1=O)CCC3	nt	nt	nt	i	i
Cc1ccc(NC(=O)N(CCCN2CCOCC2)Cc2cccs2)cc1C	i	i	i	nt	i
Cc1cc(Cl)cc(Br)c1OCCNCC(C)O (stereo not drawn)	i	i	i	i	174
COc1ccc(S(=O)(=O)N(CC(N)=O)C2CCCCC2)cc1Cl	i	i	93	i	i
O=C(NCc1ccccc1)c1cc(-c2cccs2)on1	i	i	i	i	i
Cc1ccc(NC(=O)Cc2csc(-c3ccccc3)n2)cc1F	nt	nt	nt	nt	i
N#C/C(=C/c1cc(Br)cs1)C(=O)NCC1CCCO1 (stereo not drawn)	97	i	88	i	i
O=C(NC1CCCCC1)C(c1ccc2ncccc2c1)N(Cc1ccccc1)C(=O)c1ccc2c(c1)OCCO2 (stereo not drawn)	i	i	i	i	i
CCc1ccc(-n2c(O)c(C=NCCN(CC)CC)c(=O)[nH]c2=O)cc1	i	i	i	i	nt
Cc1ccccc1NC(=O)CN(c1ccc(F)cc1)S(C)(=O)=O	i	i	i	i	i
COc1ccc(NC(=O)CSc2nnc(Cc3cccs3)n2-c2ccc(C)cc2)cc1	i	i	i	i	i
CC12Cc3ccc4ccccc4c3C=C1C[N+](C)(C)C2 (stereo not drawn)	49	i	i	i	i
CSc1ccccc1NS(=O)(=O)c1ccc2c(c1)OCCO2	i	i	70	i	i
COc1cccc(NC(=O)CSc2nnc(Cc3cccs3)n2-c2ccc(C)cc2)c1	i	i	i	-3.16	nt
COc1ccc(N(CC(=O)Nc2cccc(C)c2)S(=O)(=O)c2c(C)n[nH]c2C)cc1	i	i	i	i	nt
N#C/C(=C\c1cccs1)C(=O)NCC1CCCO1 (stereo not drawn)	i	i	i	i	nt
Cc1ccc(NC(=O)CSc2nsc(SCC(=O)Nc3ccc(C)cc3C)c2C#N)c(C)c1	nt	nt	nt	nt	i
CCOC(=O)c1ccc2[nH]c3c(c2c1)CCCCC3=O	i	41	i	i	nt
C=CCSc1nnc2c(n1)OC=Nc1ccccc1-2	30	i	91	i	i
O=C(Nc1nccs1)C1CCCN1S(=O)(=O)c1ccc(F)cc1 (stereo not drawn)	i	i	i	i	+
O=C(Nc1nnc(SCC(=O)N2CCOCC2)s1)c1ccccc1Cl	nt	nt	nt	i	37[artifact]
O=[N+]([O-])c1nn(-c2ccc3c(c2)OCCO3)n(O)c1=Nc1ccc(Cl)cc1	i	i	i	-3.4	nt
COc1ccc(NC(=O)N(Cc2cccs2)Cc2cc3cc4c(cc3[nH]c2=O)OCO4)cc1	nt	nt	nt	nt	i
COc1ccc(C(c2nnnn2C2CCCCC2)N2CCN(c3ccc(OC)cc3)CC2)cc1 (stereo not drawn)	i	57	i	i	i
SMILES	IL1B NFkB inh	NFkB transloc pot	IL1B cytotox	Pyk2 oligo antag	Phagocyt inh
CC1(C)Oc2ccc(C(=O)NC3CCCC3)cc2N(CC(=O)NC2CCCC2)C1=O	i	i	i	i	i
CCOC(=O)Cc1csc(NC(=O)COc2ccc(OC)cc2)n1	i	i	i	nt	i
O=C(NCc1ccco1)C(c1cccs1)N(Cc1ccccc1)C(=O)Cn1nnc2ccccc21 (stereo not drawn)	i	i	i	-3.3	i
c1ccc(N2CCN(c3ncnc4scc(-c5cccs5)c34)CC2)cc1	i	i	i	i	i
COc1ccc(NC(=O)c2cc3c(-c4ccc(OC)c(OC)c4)nn(C)c3s2)cc1OC	i	i	i	-3	i
C=C(C)COc1ccc(-c2[nH]ncc2Oc2cccc(OC)c2)c(O)c1	i	i	i	-3.6	i
Cc1ccc2c(c1)cc(CN(CCc1ccccc1)C(=O)N1CCOCC1)c1nnnn12	i	i	i	i	i
c1cc2c(cn1)cnc1cscc12	nt	nt	nt	nt	i
CCN(CC)CCSc1nc(O)c(C(C)C)c(=O)[nH]1	i	i	i	i	i
CCNS(=O)(=O)c1ccc(OC)c(C)c1	63	i	83	i	i
Cc1ccc(S(=O)(=O)NCCN2CCOCC2)cc1	31.4	i	i	i	nt
Cc1ccc([N+](=O)[O-])cc1N=C(c1ccc([N+](=O)[O-])cc1)N1CCOCC1	nt	nt	nt	nt	i
CCC(=O)NC(c1cccc([N+](=O)[O-])c1)c1c(OC(C)=O)ccc2ccccc12 (stereo not drawn)	i	i	i	-3.32	nt
Cc1cc(C)c(N=C2CCCN2Cc2ccccc2)c(C#N)c1	i	i	i	i	nt
COCCn1c(SCC(=O)Nc2sccc2C(N)=O)nc2cc(Cl)ccc2c1=O	i	i	i	-3	i
CN(Cc1nc2ccccc2n1C)C(=O)c1cccs1	i	i	i	i	i
O=C(Oc1cccc(N2C(=O)CCC2=O)c1)c1ccccc1	i	i	89	i	nt

Source: PubChem (several laboratories)
